# From PubChem BioAssay
# TDP1 cell noCPT: qHTS for Inhibitors of human tyrosyl-DNA phosphodiesterase 1 (TDP1): qHTS in cells in absence of CPT | DT40 Tdp1-/- hTDP1 cells, no CPT, ATP luminescence, 48 h | Potency, µM (top dose mostly 46.2 µM), most hits filed as inhibitors | hit rate 15% among 420,000; note: nearly all actives have a fitted effect of over 55% in size
#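 Growth kinetics read by CellTiter-Glo luminescence after ≥48 hr at 37 °C. Cells: DT40 Tdp1-/- stably carrying human TDP1, 400 per well, compound exposure in the absence of CPT (DMSO vehicle).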
# HT1080 IDH1KD tx: toxicity to HT-1080 IDH1 knockdown cells (counter line); hit rate 2% among 360,000; HT-1080 IDH1 knockdown viability, ATP luminescence, 48 h; AID 686971; Potency, µM (series often up to 46.1 µM), usual class: cytotoxic
#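 Using the IDH1-knockdown HT-1080 line run in the same batch and compound series as the NT line, viability after 48 h at 37 °C was determined by CellTiter-Glo luminescence and expressed as % activity.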
# HT1080-NT tox: kills 2HG-producing HT-1080-NT fibrosarcoma cells | HT-1080-NT fibrosarcoma viability, CellTiter-Glo ATP luminescence, 48 h | hit rate 1.6% among 360,000 | Potency, µM (series often up to 46.1 µM), hits mostly cytotoxic | AID 686970;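 note: NT is the 2HG producing partner of a matched IDH1 knockdown line; nearly all actives have a fitted effect of over 55% in size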
#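 Read-out is CellTiter-Glo luminescence after 10 minutes at room temperature, following 48 hours' compound treatment of HT-1080-NT cells (750 cells/well, RPMI, 5% FBS, 37 degrees C).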
# ELG1 repair inh: ELG1-dependent DNA repair inhibition. HEK293T ELG1-luciferase reporter, luminescence, 16 h; DNA damage induced by 5-fluorouridine. Potency, µM (doses to about 46.1 µM), actives largely listed as inhibitors. hit rate 2.3% among 330,000. AID 504467; note: nearly all actives have a fitted effect of over 55% in size
#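 Step one: seed 2,000 cells per well. Step two: pin-transfer compound or DMSO alongside 5-fluorouridine. Step three: incubate 16 hr, 37 °C, 5% CO2. Step four: add ONE-Glo, wait 30 min, read luminescence.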
# TDP1 cell CPT: DT40-hTDP1 cell growth loss with CPT; chicken DT40 Tdp1-/-;hTDP1 cells + 20 nM CPT, ATP luminescence, 48 h; Potency, µM (highest dose often 46.2 µM), hits mostly inhibitors; hit rate 12% among 420,000; AID 686979; note: nearly all actives have a fitted effect of over 55% in size
#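 Chicken DT40 Tdp1-/- cells stably complemented with human TDP1 were seeded at 400 cells/well in medium containing 20 nM camptothecin, exposed to pin-transferred compounds, and grown at 37 °C for at least 48 hr. Viability was read as ATP luminescence.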
# IL-1B inflam inh: blocks inflammasome-driven IL-1 beta release; THP-1 LPS/ATP IL-1B secretion, AlphaLISA, 16 h; stronger effect = lower value; activity change, % at 57.5 µM; hit rate 4.7% among 360,000; in the data active = activity change below about -50%; inconclusive = mostly about -30% to -49%
#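 Secreted IL-1B measured by AlphaLISA bead assay after 16 h compound exposure of THP-1 cells; compounds (final up to 57.5 uM) added 1 h before LPS (250 ng/mL) and ATP (1.25 mM) stimulation; lower signal means less secretion.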
# Hits are given with their value; n = inactive; u = inconclusive; x = no result shown; [ ] = dose if it differs, or a comment. This is a sample that favours compounds with a hit; in the whole collection about 19% have one here. Unless noted, calls come from the whole dose curve; as a rule, active = well fitted curve in the direction sought with a large enough effect; inconclusive = small, poorly fitted or top-dose-only effect, or another doubt; inactive = no such curve, though single readings can be large; an effect the other way counts as inactive or inconclusive.
SMILES,TDP1 cell noCPT,HT1080 IDH1KD tx,HT1080-NT tox,ELG1 repair inh,TDP1 cell CPT,IL-1B inflam inh
Cc1ccc(CSCc2nc3ccccc3[nH]2)cc1,21µM,u,n,u,29µM,-98
Cc1ccc(NC(=S)N2CCSC2c2cccs2)cc1 (stereo not given),n,n,n,n,u,-82
O=C(N[C@@H]1CC[C@@H](CCNS(=O)(=O)c2ccc(Cl)cc2)O[C@@H]1CO)c1cccnc1,n,n,n,x,n,n
Nc1nc(SCc2ccccc2)c2ncn(C3CCCO3)c2n1 (stereo not given),u,n,n,x,u,n
CCc1ccc(-n2c(Cc3ccccc3)nnc2SCc2nc(-c3cccs3)no2)cc1,16µM,x,x,x,23µM,x
Clc1ccc(-c2nc3c4ccccc4ccn3c2Cc2cccc(Cl)c2)cc1,7.3µM,n,n,x,u,n
COc1ccc(CCNC(=O)c2ccc3nc(N4CCOCC4)sc3c2)cc1OC,u,n,n,u,u,n
COc1ccccc1CNC(=O)c1cn(C)c(=O)c2cc(OC)c(OC)cc12,21µM,n,n,n,18µM,n
CCN1CCN(c2ncnc3c2cnn3-c2ccc(F)cc2)CC1,u,x,x,x,n,x
O=C(CSc1nnc(Cc2ccccc2)o1)c1cc(F)ccc1F,n,n,n,n,n,n
CCOC(=O)Cc1csc(NC(=O)/C=C/c2ccc(OC)cc2)n1,21µM,n,n,u,10µM,n
Cc1cc(NC(=O)NC(=O)c2ccccc2NC(=O)CN(C)C)ccc1Oc1ncc(Br)cn1,4.1µM,u,u,x,3.7µM,n
COc1ccc(NC(=O)CCS(=O)(=O)c2ccc3c(c2)n(C)c(=O)c(=O)n3C)cc1Cl,n,x,x,x,n,x
COc1cc2c(cc1OC)C(C(=O)Nc1ccc3c(c1)OCCO3)C1c3ccccc3CCN1C2=O (stereo not given),23µM,n,n,n,u,n
COc1cccc(/C=C2\Oc3cc(OCC(=O)N4CCCC4)ccc3C2=O)c1OC,u,n,n,n,u,n
COc1ccc(NC(=O)Cn2ccn(-c3ccccc3)c(=O)c2=O)cc1,n,x,x,x,n,x
COC(=O)c1cc(O)cc(OC)c1C(=O)c1c(O)cc(C)cc1O,u,n,n,n,u,n
CCCc1cc2c(cc1NC(=O)c1ccc(C)cc1)OCO2,n,n,n,u,n,n
O=C(c1ccc(Br)o1)N1CCN=C1SCc1cccnc1,n,n,n,n,u,-54
CC(c1cccs1)N(Cc1ccco1)C(=S)Nc1ccc(F)c(Cl)c1 (stereo not given),n,n,n,u,n,n
O=c1[nH][nH]c(-c2ccccc2O)c1C(C[N+](=O)[O-])c1ccc(Br)cc1 (stereo not given),2.6µM,n,n,u,3.3µM,u
CC(C)c1nnc(NC(=O)C2CCN(C(=O)Nc3ccc(Cl)cc3)CC2)s1,n,n,n,n,n,n
CCOc1ccc(CNC(=O)c2oc3c(c2C)-c2nn(Cc4cccc(Cl)c4)cc2CC3)cc1,16µM,x,x,x,18µM,x
O=C(NCCCN1CCOCC1)c1cc(-c2ccccc2)nc2ccccc12,n,n,n,n,n,n
COCC1CCCN(c2nc(CN3CCN(C(=O)c4ccco4)CC3)nc3ccccc23)C1 (stereo not given),n,x,x,x,n[9.04 µM],x
SMILES,TDP1 cell noCPT,HT1080 IDH1KD tx,HT1080-NT tox,ELG1 repair inh,TDP1 cell CPT,IL-1B inflam inh
COc1ccc2nc(NC(=O)C3CC(=O)N(c4ccc5c(c4)OCCO5)C3)sc2c1 (stereo not given),u,n,n,u,u,n
COc1ccc(C(=O)Nc2nnc(-c3ccccc3)o2)cc1OC,23µM,n[9.24 µM],n,n,u,n
COc1ccc(/C=C/C(=O)C2CC2)cc1COc1cccc(C)c1C,23µM,u,u,u,u,-62
Brc1cccc(CNCc2ccncc2)c1,n,n,n,n,n,n
COc1ccc(-c2cn(-c3ccc(C)c(C)c3)c(=S)[nH]2)cc1OC,16µM,n,n,n,n,n
CC(C)C(=O)N1CCN(c2ccc([N+](=O)[O-])cc2Cl)CC1,u,n,n,n,u,n
CCOC(=O)N1CCN(c2ncnc3scc(-c4ccccc4)c23)CC1,8.2µM,n,n,u,15µM,n
CCCCN(C)S(=O)(=O)c1ccc(C(=O)Nc2nnc(C3=COCCO3)o2)cc1,u,n,n,14.6µM,u,n
O=C(Nc1ccccc1)N1CCC2(CC1)CCN(C(=O)c1ccncc1)CC2,n,x,x,x,n,x
Brc1ccc(OCc2ccccc2)c(CNCc2ccncc2)c1,u,u,u,u,16µM,-59
COc1cccc(-c2ncc3ccccc3c2COC(=O)N2CCOCC2)c1,u,n,n,u,u,n
CCc1cccc(OCC(=O)Nc2cc(S(=O)(=O)N3CCOCC3)ccc2N2CCCC2)c1,u,n,n,u,u,n
COc1ccccc1-c1cc(C(=O)N/N=C/c2ccoc2)c2ccccc2n1,7.3µM,n,n,u,u,n
CCOC(=O)c1cnc2c(OC)cccc2c1N1CCN(c2ccc(OC)cc2)CC1,16µM,n,n,u,u,n
